An excerpt weighted towards active compounds, which were near 1.3% of everything screened.
HIF activator – HIF pathway transcriptional activators, primary screen, cell-based, U2OS HRE-luciferase, luminescence; U2OS HRE-luciferase reporter; normalized: DMSO 0%, desferrioxamine 100%; activation, % at 7.5 µM (by protocol); actives 0.32% (n = 300,000);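 active = mean activation of at least 10% of the iron chelator positive control signal, with at least half of replicates also reaching 10%; inconclusive = mean and replicate majority disagree about reaching 10%; inactive = mean and most replicates under 10%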
Rce1 inhib – yeast Rce1p protease inhibitors, primary screen, biochemical, fluorescence, cell-free homogeneous. CAAX prenyl protease 2 (Saccharomyces cerevisiae (strain ATCC 204508 / S288c)), Q03530. yeast membranes, quenched prenylated peptide cleavage fluorescence. calls only. actives 0.27% (n = 290,000);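 active = fall in fluorescence gain of 50% or more versus controls, with final raw signal at or below 3038400; inconclusive = same 50% fall but final raw signal above 3038400; inactive = fall in fluorescence gain under 50%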
Target sequence (Q03530 whole entry, looked up): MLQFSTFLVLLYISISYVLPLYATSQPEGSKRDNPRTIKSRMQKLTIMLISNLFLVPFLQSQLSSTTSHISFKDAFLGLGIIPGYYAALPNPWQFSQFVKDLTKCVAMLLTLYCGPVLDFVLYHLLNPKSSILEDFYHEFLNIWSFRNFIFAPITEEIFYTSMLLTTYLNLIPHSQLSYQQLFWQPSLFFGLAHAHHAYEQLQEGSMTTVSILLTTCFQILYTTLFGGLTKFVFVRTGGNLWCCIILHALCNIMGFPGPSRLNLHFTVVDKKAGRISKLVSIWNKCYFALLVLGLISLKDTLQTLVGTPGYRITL
AI-2 QS mod – Vibrio harveyi AI-2 quorum sensing modulators, primary screen, JMH597 strain, luminescence/OD600 ratio. Vibrio harveyi JMH597 AI-2 luminescence/OD600 ratio, 9 h; hits give low values; strain lacks LuxN and CqsS sensors; 0 = neutral-control median. activity change, % at 7.5 µM. actives 0.4% (n = 300,000). AID 2094, 2009; in the data active = activity change below about -75%, passing the limit was not always enough; inconclusive = no clear call, values can overlap the other calls;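 note: luminescence divided by OD600 gain over 9 h not by final OD600 alone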
Statin myotox sup – suppressors of statin myotoxicity in C2C12 myotubes, primary screen, cell-based, single point, plate reader; C2C12 myotubes + simvastatin, ATP luminescence, 48 h; scaled: DMSO 0, geranylgeraniol control 100; rescue of ATP level, % at 7.49 µM; actives 0.78% (n = 330,000);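 active = mean ATP rescue above about 67%, or every replicate alone reaching that limit, limit read from the data, passing the limit was not always enough; inconclusive = no clear call, values can overlap the other calls; inactive = mean under the limit and some replicate under it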;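 note: myotubes were challenged with 10 µM simvastatin during compound exposure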
PGC1a acetyl inh – inhibitors of PGC1a acetylation signal, primary screen, cell-based, U2OS, AlphaScreen, inhibitor mode; AlphaScreen anti-acetyl-lysine; with virally co-expressed GCN5 acetyltransferase; inhibition, % at 15.6 µM; actives 0.17% (n = 350,000); AID 651687, 2012;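 active = every replicate shows inhibition of at least 40%; inconclusive = mean inhibition at least 40% but some replicate below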
Each line names hits and unclear results; the compound was inactive in the other large screens.

C[C@@H]1CN([C@H](C)CO)C(=O)c2cc(NC(=O)Nc3ccc(F)cc3)ccc2O[C@@H](C)CCCCO[C@H]1CN(C)C(=O)Nc1ccc(F)cc1	none (no result: HIF activator, Rce1 inhib, AI-2 QS mod, Statin myotox sup)
O=C(c1cc2cc(Cl)cc(Cl)c2oc1=O)N1CCOCC1	Statin myotox sup 115
Cc1ccc(-n2nc3c(=O)n(CC(=O)NCc4ccccc4)nc(C)c3c2C)cc1	HIF activator 89.4
CCn1c(COc2cccc(OC)c2)nnc1SCC(=O)NC1CCCC1	none
CCOc1ccc(S(=O)(=O)N2CCCCC2)cc1NC(=O)C1CCCC1	none (no result: HIF activator, Rce1 inhib, AI-2 QS mod)
COc1ccc(CN(Cc2cccn2C)S(=O)(=O)c2ccccc2)cc1	PGC1a acetyl inh 74.3
O=C(O)CSC1CC(=O)N(c2ccc(Cl)c(Cl)c2)C1=O (configuration not stated)	Statin myotox sup 138
CC1(C(=O)Nc2cccc(C#N)c2)CCN1C(=O)CCc1ccccc1 (configuration not stated)	PGC1a acetyl inh 43.6 (no result: HIF activator, Rce1 inhib, AI-2 QS mod)
CC1CCN(C(=O)N[C@@H](Cc2ccccc2)C(=O)O)CC1	none
CCCNC(=O)N(C)C[C@@H]1Oc2ncc(-c3ccc(F)cc3)cc2C(=O)N([C@H](C)CO)C[C@H]1C	none (no result: HIF activator, Rce1 inhib, AI-2 QS mod)
CCCCC(=O)N1CCN(c2nc3ccc(F)cc3s2)CC1	HIF activator 9.8
Clc1ccc(/C=N/c2c(-c3ccco3)nc3ccccn23)cc1	none (no result: HIF activator)
C=CCNS(=O)(=O)c1cccc2cc(C(=O)O)c(O)cc12	PGC1a acetyl inh 95.5
O=C1OCCN1C(=O)[C@H]1[C@H](c2ccc(F)cc2)C(c2ccc(F)cc2)=NN1c1ccc(Br)cc1	Rce1 inhib active (no result: PGC1a acetyl inh)
O=C(COc1ccccc1)NS(=O)(=O)c1ccccc1	none (no result: Rce1 inhib, AI-2 QS mod)
CCCCNc1oc(-c2cccs2)nc1S(=O)(=O)c1ccccc1	Statin myotox sup 131
C[C@@H]1CCCCO[C@H](CN(C)C(=O)Nc2cccc3ccccc23)[C@@H](C)CN([C@H](C)CO)C(=O)c2cc(NC(=O)c3ccncc3)ccc2O1	none (no result: HIF activator, Rce1 inhib, AI-2 QS mod)
O=C(O)c1c[nH]c2ccc(S(=O)(=O)N3CCN(c4ccc(F)cc4)CC3)cc2c1=O	none
CCCN(C)C[C@@H]1Oc2cc(C#Cc3ccncc3)ccc2S(=O)(=O)N([C@H](C)CO)C[C@@H]1C	none (no result: HIF activator, Rce1 inhib, AI-2 QS mod)
c1coc(-c2nc3ccccc3s2)c1	Statin myotox sup 119.5 (no result: HIF activator, Rce1 inhib, AI-2 QS mod)
COc1ccc(S(=O)(=O)N(C)C[C@@H]2Oc3c(NC(=O)Nc4ccccc4)cccc3C(=O)N([C@@H](C)CO)C[C@@H]2C)cc1	none (no result: HIF activator, Rce1 inhib, AI-2 QS mod)
COc1cc(-c2nc3ccccn3c2/N=C/c2ccc(F)cc2)ccc1O	none
O=C(C1CCC(=O)N(C2CC2)C1)N1CCN(c2ccccc2Cl)CC1 (configuration not stated)	Rce1 inhib active (no result: AI-2 QS mod)
COc1cccc(-c2ccc(C3[C@H]4CNC[C@@H]3N4Cc3ccc(F)cc3)cc2)c1 (some centres not stated)	none (no result: HIF activator, Rce1 inhib, AI-2 QS mod, Statin myotox sup)
C[C@H](CO)N1C[C@H](C)[C@H](CN(C)C(=O)c2ccncc2)OCCCC[C@H](C)Oc2ccc(NS(C)(=O)=O)cc2C1=O	none (no result: HIF activator, Rce1 inhib, AI-2 QS mod, Statin myotox sup)
COc1ccc(-c2csc(C(C)(O)c3ccccc3)n2)cc1OC (configuration not stated)	Statin myotox sup 112 (no result: HIF activator, Rce1 inhib, AI-2 QS mod)
C#CCOCCOCCOCCNc1nc(N2CCN(C(=O)CCCCCCCCCCNC(=O)Cn3cc(C[C@@H](C)O)nn3)CC2)nc(N2CCN(C(=O)CCCCCCCCCCNC(=O)[C@@H]([C@H](C)O)n3cc(C)nn3)CC2)n1	Statin myotox sup 106 (no result: HIF activator, Rce1 inhib, AI-2 QS mod, PGC1a acetyl inh)
CN1C(=O)c2cc(NC(=O)c3cccs3)ccc2OC[C@H]2O[C@@H](CC(=O)N3CCCCC3)CC[C@@H]21	none (no result: HIF activator, Rce1 inhib, AI-2 QS mod)
O=S(=O)(c1ccccc1)c1nc(-c2ccco2)oc1N1CCCCCC1	Statin myotox sup 105 (no result: HIF activator, Rce1 inhib, AI-2 QS mod, PGC1a acetyl inh)
CCN(CC)c1ccc(NC2=C(Cl)C(=O)c3ccccc3C2=O)cc1	PGC1a acetyl inh 68 (no result: HIF activator, Rce1 inhib, AI-2 QS mod, Statin myotox sup)
CCn1c(COc2cccc(C)c2)nnc1SCC(=O)NC1CCCC1	Rce1 inhib active
Cc1nc2ccccc2c(=O)n1/N=C/c1ccc(O)c(O)c1O	none (no result: PGC1a acetyl inh)
Cn1ncc(C#N)c1/N=C/N1CCOCC1	Statin myotox sup 117.3 (no result: Rce1 inhib, AI-2 QS mod)
Cn1c(N)c(C(=O)COC(=O)C2(c3cccc(F)c3)CCCC2)c(=O)n(C)c1=O	Statin myotox sup 107.8
Cc1cc(=O)oc2c3c(cc(OCC(=O)N4CCC(C(=O)O)CC4)c12)OC(C)(C)CC3	Rce1 inhib active
CSc1ncccc1C(=O)NC(C)CCc1ccccc1 (configuration not stated)	none
O=C(O)c1ccc2c(c1)C(=O)N(CCC1=CCCCC1)C2=O	none

Source: PubChem BioAssay
